Experiment [1] can be described thus: NCI Yeast Anticancer Drug Screen. Data for the rad50 strain (AID 155).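 Also: 0% = growth of vehicle-only cultures of the same strain.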 The settings on record: S. cerevisiae rad50 strain growth inhibition, active compounds read high. A digest of the protocol: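 Yeast carrying a defined DNA repair defect were exposed to test compounds, and growth was compared with vehicle-treated controls to give percent inhibition.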
A short description of experiment [2]: NCI Yeast Anticancer Drug Screen. Data for the mec2-1 strain (AID 157). The settings on record: S. cerevisiae mec2-1 strain, active compounds read high. A digest of the protocol:
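Readout is yeast growth inhibition, normalised to vehicle-treated controls, in the mec2-1 strain exposed to compound.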

Experiment [3] is described as follows: NCI Yeast Anticancer Drug Screen. Data for the sgs1 mgt1 strain (AID 161).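 Also: 0% = growth of cultures given vehicle only.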 The settings on record: S. cerevisiae sgs1 mgt1 strain, active compounds read high. The procedure, abridged:
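Percent growth inhibition was derived by comparing compound-exposed mutant yeast with vehicle-exposed cultures. The strain carries alterations in DNA damage repair.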

Experiment [4] is described as follows: NCI Yeast Anticancer Drug Screen. Data for the cln2 rad14 strain (AID 165).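 Also: 0% = growth equal to vehicle treated cultures.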 The settings on record: S. cerevisiae cln2 rad14 strain, active compounds read high. A digest of the protocol:
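Relative to vehicle controls, growth inhibition of compound-treated cln2 rad14 yeast was recorded.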

Experiment [5] in a line: NCI Yeast Anticancer Drug Screen. Data for the bub3 strain (AID 167). As to conditions: S. cerevisiae bub3 mutant strain, active compounds read high. A digest of the protocol:
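Compounds were applied to a genetically altered yeast strain carrying a cell-cycle control defect. Growth inhibition was scored against vehicle-treated controls.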

Experiment [6] is described as follows: NCI Yeast Anticancer Drug Screen. Data for the mlh1 rad18 strain (AID 175). The settings on record: S. cerevisiae mlh1 rad18 strain growth inhibition, active compounds read high. The procedure, abridged:
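Test agents were incubated with a yeast strain of defined genotype (DNA damage repair defect). Inhibition of growth was derived by comparison with vehicle-exposed cultures.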

The mark [7] stands for this setting: at 5.0 µM (retest, dose inferred, filed as 0.5).
Where [8] appears, read: at 50.0 µM (retest, dose inferred, filed as 5.0).

This is part of a sample that, as a whole, favours compounds with a hit. Of some 79,000 tested, about 15% had one in any assay. A number with no mark means an inactive call. Calls of active or inactive are those of the source. Rule as the data show it: active = growth inhibition above about 70%; inactive = the rest.

Regarding `CCC(=O)OC1=C(Cl)C(=O)c2ccccc2C1=O`, the growth inhibition in experiment [1] (setting [7]) was 2%; in experiment [1] (setting [8]), 98% (active); in experiment [1] (at 50.0 µM), 71.8% (active); in experiment [2] (setting [7]), 4%; in experiment [2] (setting [8]), 99% (active); in experiment [2] (at 50.0 µM) it was 27.2%. The growth inhibition is 9% in experiment [3] (setting [7]); 99% (active) in experiment [3] (setting [8]); 63.8% in experiment [3] (at 50.0 µM); 2% in experiment [4] (setting [7]); 98% (active) in experiment [4] (setting [8]); 0.15% in experiment [4] (at 50.0 µM). Further, the growth inhibition in experiment [5] (setting [7]) is 6%; in experiment [5] (setting [8]) it was 99% (active); in experiment [5] (at 50.0 µM) it was 34.5%; in experiment [6] (setting [7]) it was 14%; in experiment [6] (setting [8]), 98% (active); in experiment [6] (at 50.0 µM) it was 55.4%.
Take `Nc1ccc2c(c1)S(=O)(=O)c1cc(O)ccc1O2`: the growth inhibition is 23% in experiment [1] (setting [7]); 18% in experiment [1] (setting [8]); 32.9% in experiment [1] (at 50.0 µM); 10% in experiment [2] (setting [7]); 20% in experiment [2] (setting [8]); -26.8% in experiment [2] (at 50.0 µM). In addition, the growth inhibition in experiment [3] (setting [7]) is 13%; in experiment [3] (setting [8]) it was 25%; in experiment [3] (at 50.0 µM), -22.6%; in experiment [4] (setting [7]), 11%; in experiment [4] (setting [8]), 24%; in experiment [4] (at 50.0 µM) it was -4.55%. Moreover, the growth inhibition was 21% in experiment [5] (setting [7]); 28% in experiment [5] (setting [8]); -15.2% in experiment [5] (at 50.0 µM); 8% in experiment [6] (setting [7]); 5% in experiment [6] (setting [8]); -71% in experiment [6] (at 50.0 µM).
On to `O=C(Nc1c(Cl)cccc1Cl)OCc1ccc2c(c1)OCO2`, for which the growth inhibition is 46% in experiment [1] (setting [7]); 54% in experiment [1] (setting [8]); 35.8% in experiment [1] (at 50.0 µM); 33% in experiment [2] (setting [7]); 32% in experiment [2] (setting [8]); 48.6% in experiment [2] (at 50.0 µM). Further, the growth inhibition in experiment [3] (setting [7]) was 44%; in experiment [3] (setting [8]), 53%; in experiment [3] (at 50.0 µM), 50%; in experiment [4] (setting [7]), 33%; in experiment [4] (setting [8]), 43%; in experiment [4] (at 50.0 µM), 14.3%. Besides, the growth inhibition in experiment [5] (setting [7]) was 46%; in experiment [5] (setting [8]), 73% (active); in experiment [5] (at 50.0 µM) it was 43%; in experiment [6] (setting [7]), 41%; in experiment [6] (setting [8]), 42%; in experiment [6] (at 50.0 µM), 35.9%.
Turning to `COc1cc2c(cc1O)CCCCC2`, the growth inhibition in experiment [1] (setting [7]) was 4%; in experiment [1] (setting [8]) it was 4%; in experiment [1] (at 50.0 µM) it was 41.1%; in experiment [2] (setting [7]) it was 3%; in experiment [2] (setting [8]) it was -2%; in experiment [2] (at 50.0 µM), -29.2%. Also, the growth inhibition in experiment [3] (setting [7]) is 1%; in experiment [3] (setting [8]), 8%; in experiment [3] (at 50.0 µM), 6.9%; in experiment [4] (setting [7]) it was -2%; in experiment [4] (setting [8]) it was -7%; in experiment [4] (at 50.0 µM) it was 0%. In addition, the growth inhibition is -4% in experiment [5] (setting [7]); 0% in experiment [5] (setting [8]); -7.5% in experiment [5] (at 50.0 µM); -3% in experiment [6] (setting [7]); 3% in experiment [6] (setting [8]); 43% in experiment [6] (at 50.0 µM).
Take `Cc1ccnc(NCCN(C)C)c1`: the growth inhibition is 2% in experiment [1] (setting [7]); -1% in experiment [1] (setting [8]); 98.5% (active) in experiment [1] (at 50.0 µM); 1% in experiment [2] (setting [7]); 4% in experiment [2] (setting [8]); 98.2% (active) in experiment [2] (at 50.0 µM). In addition, the growth inhibition is 3% in experiment [3] (setting [7]); 1% in experiment [3] (setting [8]); 97.5% (active) in experiment [3] (at 50.0 µM); -6% in experiment [4] (setting [7]); 1% in experiment [4] (setting [8]); 98.3% (active) in experiment [4] (at 50.0 µM). The growth inhibition is -1% in experiment [5] (setting [7]); -2% in experiment [5] (setting [8]); 99.3% (active) in experiment [5] (at 50.0 µM); -1% in experiment [6] (setting [7]); -1% in experiment [6] (setting [8]); 98.7% (active) in experiment [6] (at 50.0 µM).
Consider `C[C@@]12C[C@@H](Br)[C@H](Br)C[C@]1(C)O2`, for which the growth inhibition was 0% in experiment [1] (setting [7]); 16% in experiment [1] (setting [8]); 94.5% (active) in experiment [1] (at 50.0 µM); -1% in experiment [2] (setting [7]); 8% in experiment [2] (setting [8]); 98.7% (active) in experiment [2] (at 50.0 µM). In addition, the growth inhibition in experiment [3] (setting [7]) was 0%; in experiment [3] (setting [8]) it was 15%; in experiment [3] (at 50.0 µM), 98.1% (active); in experiment [4] (setting [7]), -2%; in experiment [4] (setting [8]), 2%; in experiment [4] (at 50.0 µM) it was 64.5%. In addition, the growth inhibition in experiment [5] (setting [7]) was -6%; in experiment [5] (setting [8]), 0%; in experiment [5] (at 50.0 µM), 55%; in experiment [6] (setting [7]) it was -1%; in experiment [6] (setting [8]) it was 6%; in experiment [6] (at 50.0 µM), 93.2% (active).
As for `CCCCCC/C=C\C=O`, the growth inhibition is -1% in experiment [1] (setting [7]); 4% in experiment [1] (setting [8]); 67.7% in experiment [1] (at 50.0 µM); -6% in experiment [2] (setting [7]); 13% in experiment [2] (setting [8]); 37.1% in experiment [2] (at 50.0 µM). For the same compound, the growth inhibition in experiment [3] (setting [7]) was 3%; in experiment [3] (setting [8]), 17%; in experiment [3] (at 50.0 µM), 64%; in experiment [4] (setting [7]) it was -6%; in experiment [4] (setting [8]), 12%; in experiment [4] (at 50.0 µM), 52%. The growth inhibition is -2% in experiment [5] (setting [7]); 6% in experiment [5] (setting [8]); 79.5% (active) in experiment [5] (at 50.0 µM); 0% in experiment [6] (setting [7]); 5% in experiment [6] (setting [8]); 51.4% in experiment [6] (at 50.0 µM).
With `CCOC(=O)C1CCC(=O)O1` (stereo not given), the growth inhibition in experiment [1] (setting [7]) is -4%; in experiment [1] (setting [8]) it was 43%; in experiment [1] (at 50.0 µM), -14%; in experiment [2] (setting [7]), 3%; in experiment [2] (setting [8]), 87% (active); in experiment [2] (at 50.0 µM), 7.85%. Besides, the growth inhibition in experiment [3] (setting [7]) is 4%; in experiment [3] (setting [8]), 78% (active); in experiment [3] (at 50.0 µM), 2.4%; in experiment [4] (setting [7]), -23%; in experiment [4] (setting [8]), 36%; in experiment [4] (at 50.0 µM), 16.6%. The growth inhibition in experiment [5] (setting [7]) was 2%; in experiment [5] (setting [8]), 93% (active); in experiment [5] (at 50.0 µM) it was 10.8%; in experiment [6] (setting [7]), -1%; in experiment [6] (setting [8]), 95% (active); in experiment [6] (at 50.0 µM), -1.15%.
On to `CC1(C)OC2C(COC(c3ccccc3)(c3ccccc3)c3ccccc3)OC(n3cnc4c(N)ncnc43)C2O1` (stereo not given), for which the growth inhibition is -1% in experiment [1] (setting [7]); 80% (active) in experiment [1] (setting [8]); 64.9% in experiment [1] (at 50.0 µM); 19% in experiment [2] (setting [7]); 99% (active) in experiment [2] (setting [8]); 56.8% in experiment [2] (at 50.0 µM). Besides, the growth inhibition in experiment [3] (setting [7]) is 11%; in experiment [3] (setting [8]), 92% (active); in experiment [3] (at 50.0 µM) it was 18.6%; in experiment [4] (setting [7]), -4%; in experiment [4] (setting [8]), 89% (active); in experiment [4] (at 50.0 µM), 72.5% (active). Moreover, the growth inhibition was -2% in experiment [5] (setting [7]); 92% (active) in experiment [5] (setting [8]); 48.2% in experiment [5] (at 50.0 µM); 32% in experiment [6] (setting [7]); 95% (active) in experiment [6] (setting [8]); 58.5% in experiment [6] (at 50.0 µM).
Regarding `Nc1ccc(S(=O)(=O)Nc2ccccc2)cc1`, the growth inhibition in experiment [1] (setting [7]) was -4%; in experiment [1] (setting [8]), 42%; in experiment [1] (at 50.0 µM), -7.35%; in experiment [2] (setting [7]), 7%; in experiment [2] (setting [8]), 7%; in experiment [2] (at 50.0 µM), -9.35%. For the same compound, the growth inhibition in experiment [3] (setting [7]) was -1%; in experiment [3] (setting [8]) it was 3%; in experiment [3] (at 50.0 µM), 26.1%; in experiment [4] (setting [7]) it was 0%; in experiment [4] (setting [8]), -6%; in experiment [4] (at 50.0 µM) it was 50.7%. In addition, the growth inhibition is 37% in experiment [5] (setting [7]); -1% in experiment [5] (setting [8]); -2.1% in experiment [5] (at 50.0 µM); 0% in experiment [6] (setting [7]); 4% in experiment [6] (setting [8]); 4.25% in experiment [6] (at 50.0 µM).

The record behind these values is PubChem BioAssay (NCI).
